{"source": "PubChem BioAssay (NCATS)", "key": {"CRL-7250": {"test_system": "CRL-7250", "experiment": "Cytotoxic Profiling of Annotated Libraries Using Quantitative High-Throughput Screening (AID 1296008); further: nearly all actives have a fitted effect of over 60% in size; further: potency means the concentration at half of the fitted maximal effect; on max response: on the % scale 0 is the no-effect control and ±100 the full control effect", "conditions": "Five cell lines viability, CellTiter-Glo ATP luminescence, 48-72 h; max response: hits give low values", "in_short": "(§1)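 Cytotoxicity was measured as CellTiter-Glo ATP luminescence, read after 10 min at room temperature. Compound treatment of the cells lasted 48 or 72 hr at 37 degrees Celsius in a qHTS format.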"}, "HEK293": {"test_system": "HEK293", "experiment": "Cytotoxic Profiling of Annotated Libraries Using Quantitative High-Throughput Screening (AID 1296008)", "conditions": "Five cell lines viability, CellTiter-Glo ATP luminescence, 48-72 h; max response: hits give low values", "in_short": "as §1"}}, "note": "Records with an inconclusive call do not appear. Unmarked numbers belong to inactive results. Active and inactive are the calls of the source. The call rests on the fitted dose curve; in most records, active means well fitted inhibition curve with a large enough effect; inconclusive means small, poorly fitted or top-dose-only effect; inactive means flat fitted curve, though single readings scatter. Where a SMILES comes first, the peptide text is derived from it. [ ]: non-standard residue; d: D form. ξ: configuration not given here. ξLac(3-iPr) = CC(C)CC(O)C(=O)O; NMeV = CN[CH](C(=O)O)C(C)C; βAla = NCCC(=O)O"}
{"smiles": "C=C[C@]1(C)C=C2CCC3C(C)(CCC[C@@]3(C)C(=O)O)C2CC1", "note": "(stereo not given in full)", "values": [{"measurement": "outcome", "setting": "CRL-7250", "result": "inactive"}, {"measurement": "max response", "setting": "HEK293", "result": 0.507, "unit": "%"}]}
{"smiles": "CC1=C(CO)C(=O)O[C@@H]([C@@H](C)[C@H]2CC[C@H]3[C@@H]4C[C@H]5O[C@]56[C@@H](O)C=CC(=O)[C@]6(C)[C@H]4CC[C@]23C)C1", "values": [{"measurement": "Potency", "setting": "CRL-7250", "result": "3.99 µM (active)"}, {"measurement": "Potency", "setting": "HEK293", "result": "1120 nM (active)"}]}
{"smiles": "Cc1ccc(-c2ccc3ncc4c(c3n2)n(C2CCN(C(=O)[C@H](C)O)CC2)c(=O)n4C)cn1", "values": [{"measurement": "Potency", "setting": "CRL-7250", "result": "0.146 µM (active)"}, {"measurement": "Potency", "setting": "HEK293", "result": "82 nM (active)"}]}
{"smiles": "Cn1c2ccc(F)cc2c2c(C(=O)N3CCCC3)cn(-c3ccccc3)c(=O)c21", "values": [{"measurement": "outcome", "setting": "CRL-7250", "result": "inactive"}, {"measurement": "max response", "setting": "HEK293", "result": -22.1, "unit": "%"}]}
{"smiles": "C[C@]12C[C@@H](O)[C@@H]3C[C@@]1(O[C@@H]1O[C@H](CO)[C@@H](O)[C@H](O)[C@H]1O)[C@]3(COC(=O)c1ccccc1)C(=O)O2", "values": [{"measurement": "max response", "setting": "CRL-7250", "result": -9.75, "unit": "%"}, {"measurement": "outcome", "setting": "HEK293", "result": "inactive"}]}
{"smiles": "C/C=C(/COC(=O)/C(C)=C/C)C(=O)OC(CC)c1ccc(OC)c(OC)c1", "note": "(stereo not given)", "values": [{"measurement": "max response", "setting": "CRL-7250", "result": 3.89, "unit": "%"}, {"measurement": "max response", "setting": "HEK293", "result": 4.08, "unit": "%"}]}
{"smiles": "C[C@@H]1C[C@@H]2O[C@H]2/C=C\\C=C\\C(=O)Cc2c(Cl)c(O)cc(O)c2C(=O)O1", "values": [{"measurement": "Potency", "setting": "CRL-7250", "result": "4.53 µM (active)"}, {"measurement": "Potency", "setting": "HEK293", "result": "286 nM (active)"}]}
{"smiles": "C/C=C/C=C/C(=O)N1CC[C@]23c4ccccc4N[C@H]4N(C)c5cccc6c5[C@@]42CCN([C@H]6C2OC2(C)C)[C@H]13", "note": "(stereo not given in full)", "values": [{"measurement": "max response", "setting": "CRL-7250", "result": -2.8, "unit": "%"}, {"measurement": "max response", "setting": "HEK293", "result": -2.78, "unit": "%"}]}
{"smiles": "Cc1[nH]nc(C(F)(F)F)c1Cc1sc2c(c1C(=O)N1C[C@](C)(O)CO1)c(=O)n(C)c(=O)n2C(C)C", "values": [{"measurement": "max response", "setting": "CRL-7250", "result": -0.426, "unit": "%"}, {"measurement": "Potency", "setting": "HEK293", "result": "51.7 nM (active)"}]}
{"smiles": "COc1c2c(c(C)c3c1C(=O)OC3)OC1(C)CC(O)C34OC(OC)(OC3(C)C)C(O)CC4(C)C1C2", "note": "(stereo not given)", "values": [{"measurement": "outcome", "setting": "CRL-7250", "result": "inactive"}, {"measurement": "max response", "setting": "HEK293", "result": -9.65, "unit": "%"}]}
{"smiles": "CC(C)CC1OC(=O)C2CCCN2C(=O)CCNC(=O)C(Cc2ccccc2)NC(=O)C(C(C)C)N(C)C(=O)C(C(C)C)N(C)C1=O", "note": "(stereo not given) (cyclo([ξLac(3-iPr)][NMeV][NMeV]F[βAla]P); configuration not given here)", "values": [{"measurement": "max response", "setting": "CRL-7250", "result": 2.18, "unit": "%"}, {"measurement": "max response", "setting": "HEK293", "result": 4, "unit": "%"}]}
{"smiles": "CC1(C)CCCC2(C)C(CO)C(CO)=CCC12", "note": "(stereo not given)", "values": [{"measurement": "max response", "setting": "CRL-7250", "result": -20.3, "unit": "%"}, {"measurement": "max response", "setting": "HEK293", "result": -4.79, "unit": "%"}]}
{"smiles": "Cn1cncc1C(N)(c1ccc(Cl)cc1)c1ccc2c(c1)c(-c1cccc(Cl)c1)cc(=O)n2C", "note": "(stereo not given)", "values": [{"measurement": "Potency", "setting": "CRL-7250", "result": "23.1 µM (active)"}, {"measurement": "Potency", "setting": "HEK293", "result": "259 nM (active)"}]}
{"smiles": "C=C1CC[C@H]2[C@@](C)(CCC(O)[C@@]2(C)CO)[C@@H]1CCC1=CCOC1=O", "note": "(stereo not given in full)", "values": [{"measurement": "max response", "setting": "CRL-7250", "result": 0.497, "unit": "%"}, {"measurement": "max response", "setting": "HEK293", "result": 3.62, "unit": "%"}]}
{"smiles": "CC(=O)O[C@@H]1[C@H](O[C@@H]2O[C@@H](CO)[C@H](O)[C@H]2O)[C@@H](O[C@@H]2O[C@@H](C)[C@H](O[C@@H]3OC[C@@H](O)[C@H](O)[C@H]3O)[C@@H](O)[C@H]2O)[C@H](OC(=O)[C@]23CCC(C)(C)C[C@H]2C2=CCC4[C@@]5(C)CC[C@H](O[C@@H]6O[C@H](C(=O)O)[C@@H](O)[C@H](O)[C@H]6O[C@@H]6O[C@H](CO)[C@H](O)[C@H](O)[C@H]6O)[C@@](C)(C=O)C5CC[C@@]4(C)[C@]2(C)CC3)O[C@@H]1C", "note": "(stereo not given in full)", "values": [{"measurement": "outcome", "setting": "CRL-7250", "result": "inactive"}, {"measurement": "max response", "setting": "HEK293", "result": -1.69, "unit": "%"}]}
{"smiles": "CO[C@H]1/C=C\\O[C@@]2(C)Oc3c(C)c(O)c4c(O)c(c5c(nc6cc(C)ccn65)c4c3C2=O)NC(=O)/C(C)=C\\C=C/[C@H](C)[C@H](O)[C@@H](C)[C@@H](O)[C@@H](C)[C@H](OC(C)=O)[C@@H]1C", "values": [{"measurement": "max response", "setting": "CRL-7250", "result": -2.8, "unit": "%"}, {"measurement": "max response", "setting": "HEK293", "result": -17.1, "unit": "%"}]}
{"smiles": "CC1=C2C[C@H]3O[C@@]3(C)CCC3O[C@@]3(C)C[C@@]2(O)OC1=O", "note": "(stereo not given in full)", "values": [{"measurement": "outcome", "setting": "CRL-7250", "result": "inactive"}, {"measurement": "max response", "setting": "HEK293", "result": -4.05, "unit": "%"}]}
{"smiles": "C=C1CCC2C(C)(C)CCC[C@]2(C)[C@H]1C/C=C(\\CO)C(=O)C(=O)O", "note": "(stereo not given in full)", "values": [{"measurement": "max response", "setting": "CRL-7250", "result": -8.85, "unit": "%"}, {"measurement": "max response", "setting": "HEK293", "result": 1.79, "unit": "%"}]}
{"smiles": "COc1ccc(CC2NCCc3c2[nH]c2ccc(C)cc32)cc1OC", "note": "(stereo not given)", "values": [{"measurement": "max response", "setting": "CRL-7250", "result": -17.7, "unit": "%"}, {"measurement": "Potency", "setting": "HEK293", "result": "10300 nM (active)"}]}
{"smiles": "CC(O)/C=C/C1OC(=O)CC1Nc1ccc(C(=O)O)cc1", "note": "(stereo not given)", "values": [{"measurement": "max response", "setting": "CRL-7250", "result": -10.3, "unit": "%"}, {"measurement": "max response", "setting": "HEK293", "result": -8.85, "unit": "%"}]}
{"smiles": "CC(=O)N1CCc2ccc(O)c(OC3OC(COC4OCC(O)(CO)C4O)C(O)C(O)C3O)c2C1Cc1ccc(O)cc1", "note": "(stereo not given)", "values": [{"measurement": "max response", "setting": "CRL-7250", "result": -12.6, "unit": "%"}, {"measurement": "max response", "setting": "HEK293", "result": -5.03, "unit": "%"}]}
{"smiles": "Cc1nc2ccc(Oc3ccc(F)cc3)cc2c(=O)n1C[C@H]1CCCN(C(C)C)C1", "values": [{"measurement": "max response", "setting": "CRL-7250", "result": -2.55, "unit": "%"}, {"measurement": "max response", "setting": "HEK293", "result": -15.9, "unit": "%"}]}
{"smiles": "C[C@H]1CC[C@@H]2N(C1)C[C@@H]1[C@H]([C@@H](O)[C@H](O)[C@]3(O)[C@H]1C[C@@]14OC5(O)[C@@H](C[C@@H](O)[C@@H]31)[C@]4(C)CC[C@@H]5O)[C@]2(C)O", "values": [{"measurement": "outcome", "setting": "CRL-7250", "result": "inactive"}, {"measurement": "max response", "setting": "HEK293", "result": -8.96, "unit": "%"}]}
{"smiles": "CCn1c(=O)c(-c2ccn[nH]2)cc2c(C)nc(N)nc21", "values": [{"measurement": "Potency", "setting": "CRL-7250", "result": "2.31 µM (active)"}, {"measurement": "Potency", "setting": "HEK293", "result": "4610 nM (active)"}]}
{"smiles": "Cc1cccc(S(=O)(=O)N2CCC[C@@H]2CCN2CCC(C)CC2)c1", "values": [{"measurement": "max response", "setting": "CRL-7250", "result": -2.64, "unit": "%"}, {"measurement": "max response", "setting": "HEK293", "result": -20.7, "unit": "%"}]}
